Experimental data reported in the supplement of paper PMC6992640.
Where a name gives a salt, the structure may show the parent alone. ± gives the standard deviation of the averaged measurements.

Assays:
Assay in all cases: cell viability (% of vehicle); higher = less cytotoxic
Conditions in all cases: 10 µM; 72 h
HCI01 = tested on: HCI01 (cells of a triple-negative basal-like breast cancer xenograft)
HCI03 = tested on: HCI03 (cells of an ER-positive luminal breast cancer xenograft)
HCI09 = tested on: HCI09 (cells of a triple-negative luminal androgen receptor type breast cancer xenograft)
HCI11 = tested on: HCI11 (cells of an ER-positive luminal breast cancer xenograft)
HCI13 = tested on: HCI13 (cells of an ER-positive luminal breast cancer xenograft)
HCI16 = tested on: HCI16 (cells of a triple-negative basal-like breast cancer xenograft)
UCD52 = tested on: UCD52 (cells of a triple-negative basal-like breast cancer xenograft)
WHIM2 = tested on: WHIM2 (cells of a triple-negative basal-like breast cancer xenograft)
WHIM30 = tested on: WHIM30 (cells of a triple-negative basal-like breast cancer xenograft)
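Also: PDX cells carrying CMV promoter-driven luciferase, viability read as total photon flux per second by IVIS imaging following D-luciferin, vehicle control 0.1% DMSO.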

Which cell viability (HCI01) does the source give for `CN(C)C(=O)c1cc2cnc(Nc3ccc(N4CCNCC4)cn3)nc2n1C1CCCC1` here?
Its cell viability is 109 ± 4.3.

And the cell viability (HCI03)?
The cell viability was 135.

And the cell viability (HCI09)?
The cell viability was 114 ± 30.

And the cell viability (HCI11)?
The cell viability was 138.

What about the cell viability (HCI13) of the same compound?
The cell viability was 126 ± 13.

What about the cell viability (HCI16) of the same compound?
Its cell viability is 91.7.

And the cell viability (UCD52)?
The cell viability was 148 ± 8.1.

What about the cell viability (WHIM2) of the same compound?
The cell viability was 108 ± 13.

What about the cell viability (WHIM30) of the same compound?
Its cell viability is 130 ± 9.5.

`CCc1ccc(CCOc2ccc(CC3SC(=O)NC3=O)cc2)nc1` (stereo not drawn) [Pioglitazone] was tested. Which cell viability (HCI01) did it give?
Its cell viability is 93 ± 44.

What about the cell viability (HCI03) of the same compound?
Its cell viability is 118.

And the cell viability (HCI09)?
The cell viability was 123 ± 30.

What about the cell viability (HCI11) of the same compound?
The cell viability was 104.

And the cell viability (HCI13)?
The cell viability was 135 ± 16.

What about the cell viability (HCI16) of the same compound?
Its cell viability is 133.

And the cell viability (UCD52)?
The cell viability was 106 ± 8.1.

And the cell viability (WHIM2)?
The cell viability was 106 ± 21.

And the cell viability (WHIM30)?
Its cell viability is 171 ± 1.9.

Which cell viability (HCI01) does the source give for `CN(C)CCCN1c2ccccc2Sc2ccc(Cl)cc21.Cl` [Chlorpromazine HCl] here?
The cell viability was 137 ± 40.

And the cell viability (HCI03)?
The cell viability was 98.9.

And the cell viability (HCI09)?
Its cell viability is 68.1 ± 7.8.

What about the cell viability (HCI11) of the same compound?
The cell viability was 76.5.

And the cell viability (HCI13)?
The cell viability was 84.7 ± 3.1.

And the cell viability (HCI16)?
The cell viability was 122.

And the cell viability (UCD52)?
Its cell viability is 51.4 ± 5.5.

And the cell viability (WHIM2)?
The cell viability was 47.8 ± 7.8.

What about the cell viability (WHIM30) of the same compound?
The cell viability was 104 ± 2.1.

For `Cc1ccsc1C(=CCCN1CCC[C@@H](C(=O)O)C1)c1sccc1C` [Tiagabine hydrochloride], which cell viability (HCI01) is on record?
Its cell viability is 100 ± 1.8.

And the cell viability (HCI03)?
The cell viability was 93.2.

And the cell viability (HCI09)?
The cell viability was 90.8 ± 14.

What about the cell viability (HCI11) of the same compound?
The cell viability was 86.4.

What about the cell viability (HCI13) of the same compound?
Its cell viability is 96.1 ± 6.3.

And the cell viability (HCI16)?
The cell viability was 95.6.

What about the cell viability (UCD52) of the same compound?
The cell viability was 97.2 ± 14.

What about the cell viability (WHIM2) of the same compound?
Its cell viability is 109 ± 34.

What about the cell viability (WHIM30) of the same compound?
The cell viability was 105 ± 2.

`CNCC(O)c1ccc(O)c(O)c1.O=C(O)C(O)C(O)C(=O)O` (stereo not drawn) [Epinephrine Bitartrate] was tested. Which cell viability (HCI01) did it give?
Its cell viability is 90.1 ± 26.

And the cell viability (HCI03)?
The cell viability was 96.3.

And the cell viability (HCI09)?
Its cell viability is 89 ± 23.

And the cell viability (HCI11)?
Its cell viability is 90.8.

And the cell viability (HCI13)?
The cell viability was 71.7 ± 3.3.

And the cell viability (HCI16)?
Its cell viability is 96.7.

What about the cell viability (UCD52) of the same compound?
Its cell viability is 100 ± 8.4.

And the cell viability (WHIM2)?
The cell viability was 67.4 ± 26.

What about the cell viability (WHIM30) of the same compound?
The cell viability was 110.2 ± 1.1.

With `Cc1cc(C)c2c(c1)C(N(Cc1cc(C(F)(F)F)cc(C(F)(F)F)c1)c1nnn(C)n1)CCCN2CC1CCC(C(=O)O)CC1` (stereo not drawn) as the compound, how does the cell viability (HCI01) read?
Its cell viability is 41.2 ± 16.

And the cell viability (HCI03)?
Its cell viability is 135.

What about the cell viability (HCI09) of the same compound?
Its cell viability is 61.9 ± 53.

What about the cell viability (HCI11) of the same compound?
The cell viability was 98.5.

What about the cell viability (HCI13) of the same compound?
The cell viability was 51.4 ± 8.7.

And the cell viability (HCI16)?
Its cell viability is 139.

And the cell viability (UCD52)?
The cell viability was 119 ± 2.1.

What about the cell viability (WHIM2) of the same compound?
The cell viability was 91.8 ± 4.9.

And the cell viability (WHIM30)?
The cell viability was 110 ± 6.3.

Which results are given for `Nc1nc(=O)c2c(CCc3ccc(C(=O)NC(CCC(=O)[O-])C(=O)[O-])cc3)c[nH]c2[nH]1.[Na+].[Na+]` (stereo not drawn) [Pemetrexed]?
cell viability (HCI01): 94.1 ± 3.5; cell viability (HCI03): 102; cell viability (HCI09): 88.7 ± 10; cell viability (HCI11): 92.9; cell viability (HCI13): 105 ± 5.3; cell viability (HCI16): 105; cell viability (UCD52): 93.4 ± 13; cell viability (WHIM2): 95.2 ± 9.6; cell viability (WHIM30): 130 ± 10

With `CC1OC(OCC2OC(Oc3c(-c4ccc(O)c(O)c4)oc4cc(O)cc(O)c4c3=O)C(O)C(O)C2O)C(O)C(O)C1O` (stereo not drawn) [Rutin] as the compound, how does the cell viability (HCI01) read?
The cell viability was 107 ± 32.

And the cell viability (HCI03)?
Its cell viability is 128.

What about the cell viability (HCI09) of the same compound?
Its cell viability is 101 ± 9.8.

And the cell viability (HCI11)?
The cell viability was 102.

And the cell viability (HCI13)?
The cell viability was 118 ± 8.5.

And the cell viability (HCI16)?
The cell viability was 138.

And the cell viability (UCD52)?
The cell viability was 103 ± 14.

What about the cell viability (WHIM2) of the same compound?
The cell viability was 122 ± 9.8.

And the cell viability (WHIM30)?
The cell viability was 101 ± 13.

Which cell viability (HCI01) does the source give for `CCCC(=O)[O-].[Na+]` [Sodium butyrate] here?
Its cell viability is 99.3 ± 20.

What about the cell viability (HCI03) of the same compound?
Its cell viability is 85.5.

What about the cell viability (HCI09) of the same compound?
The cell viability was 89.8 ± 3.3.

And the cell viability (HCI11)?
The cell viability was 92.5.

And the cell viability (HCI13)?
The cell viability was 47.1 ± 5.4.

And the cell viability (HCI16)?
Its cell viability is 91.9.

What about the cell viability (UCD52) of the same compound?
The cell viability was 73.7 ± 6.9.

What about the cell viability (WHIM2) of the same compound?
The cell viability was 83.5 ± 18.

What about the cell viability (WHIM30) of the same compound?
The cell viability was 119 ± 11.

With `Cl.c1ccc2c(c1)CCCC2C1=NCCN1` (stereo not drawn) [Tetrahydrozoline HCl] as the compound, how does the cell viability (HCI01) read?
Its cell viability is 114 ± 3.1.

What about the cell viability (HCI03) of the same compound?
Its cell viability is 116.

And the cell viability (HCI09)?
The cell viability was 97.1 ± 17.

What about the cell viability (HCI11) of the same compound?
Its cell viability is 106.

And the cell viability (HCI13)?
The cell viability was 86.8 ± 1.9.

And the cell viability (HCI16)?
The cell viability was 108.

What about the cell viability (UCD52) of the same compound?
The cell viability was 89.5 ± 2.

And the cell viability (WHIM2)?
Its cell viability is 101 ± 21.

What about the cell viability (WHIM30) of the same compound?
The cell viability was 115 ± 2.9.

For `CCC1OC(=O)C(C)C(OC2CC(C)(OC)C(O)C(C)O2)C(C)C(OC2OC(C)CC(N(C)C)C2O)C(C)(OC)CC(C)C(=O)C(C)C(O)C1(C)O` (stereo not drawn) [Clarithromycin], which cell viability (HCI01) is on record?
The cell viability was 112 ± 5.1.

And the cell viability (HCI03)?
The cell viability was 137.

And the cell viability (HCI09)?
The cell viability was 94.7 ± 19.

What about the cell viability (HCI11) of the same compound?
Its cell viability is 116.

What about the cell viability (HCI13) of the same compound?
The cell viability was 125 ± 11.

What about the cell viability (HCI16) of the same compound?
Its cell viability is 96.6.

And the cell viability (UCD52)?
Its cell viability is 95.5 ± 8.8.

What about the cell viability (WHIM2) of the same compound?
Its cell viability is 104 ± 10.

And the cell viability (WHIM30)?
Its cell viability is 113 ± 22.

What does the source list for `Nc1nc(=O)c2nc(CNc3ccc(C(=O)NC(CCC(=O)O)C(=O)O)cc3)cnc2[nH]1` (stereo not drawn) [Folic acid]?
cell viability (HCI01): 103 ± 21; cell viability (HCI03): 118; cell viability (HCI09): 97.5 ± 12; cell viability (HCI11): 85.3; cell viability (HCI13): 101 ± 2.8; cell viability (HCI16): 117; cell viability (UCD52): 92.4 ± 23; cell viability (WHIM2): 96.1 ± 4.2; cell viability (WHIM30): 101 ± 8.4

Which results are given for `CON=C(C(=O)NC1C(=O)N2C(C(=O)O)=C(CSC(=O)c3ccco3)CSC12)c1csc(N)n1.Cl` (stereo not drawn) [Ceftiofur HCl]?
cell viability (HCI01): 90.2 ± 12; cell viability (HCI03): 132; cell viability (HCI09): 95.9 ± 8.5; cell viability (HCI11): 100; cell viability (HCI13): 56.9 ± 2.3; cell viability (HCI16): 103; cell viability (UCD52): 103 ± 12; cell viability (WHIM2): 104 ± 10; cell viability (WHIM30): 111 ± 14

`COc1cc(C(C)=O)ccc1OCCCN1CCC(c2noc3cc(F)ccc23)CC1` [Iloperidone] was tested. Which cell viability (HCI01) did it give?
The cell viability was 153 ± 25.

What about the cell viability (HCI03) of the same compound?
The cell viability was 101.

And the cell viability (HCI09)?
Its cell viability is 117 ± 19.

And the cell viability (HCI11)?
The cell viability was 103.

And the cell viability (HCI13)?
The cell viability was 121 ± 14.

What about the cell viability (HCI16) of the same compound?
The cell viability was 172.

And the cell viability (UCD52)?
The cell viability was 88.2 ± 1.8.

And the cell viability (WHIM2)?
Its cell viability is 106 ± 6.

What about the cell viability (WHIM30) of the same compound?
Its cell viability is 122.82 ± 0.035.

How did the cell viability (HCI01) turn out when `COc1ccc(-n2nc(C(N)=O)c3c2C(=O)N(c2ccc(N4CCCCC4=O)cc2)CC3)cc1` [Apixaban] was run?
The cell viability was 100.8 ± 0.64.

What about the cell viability (HCI03) of the same compound?
Its cell viability is 113.

What about the cell viability (HCI09) of the same compound?
The cell viability was 93.5 ± 17.

What about the cell viability (HCI11) of the same compound?
Its cell viability is 173.

And the cell viability (HCI13)?
The cell viability was 149 ± 8.9.

And the cell viability (HCI16)?
Its cell viability is 82.4.

And the cell viability (UCD52)?
Its cell viability is 90.7 ± 6.2.

What about the cell viability (WHIM2) of the same compound?
Its cell viability is 97.6 ± 8.3.

And the cell viability (WHIM30)?
Its cell viability is 85.2 ± 14.

With `O=P(O)(O)C(O)(Cn1ccnc1)P(=O)(O)O` [Zoledronic Acid] as the compound, how does the cell viability (HCI01) read?
Its cell viability is 134 ± 17.

And the cell viability (HCI03)?
Its cell viability is 135.

And the cell viability (HCI09)?
Its cell viability is 88.4 ± 13.

And the cell viability (HCI11)?
Its cell viability is 172.

And the cell viability (HCI13)?
Its cell viability is 75.2 ± 8.7.

What about the cell viability (HCI16) of the same compound?
The cell viability was 94.7.

And the cell viability (UCD52)?
Its cell viability is 60.6 ± 1.4.

What about the cell viability (WHIM2) of the same compound?
Its cell viability is 68.7 ± 15.

What about the cell viability (WHIM30) of the same compound?
The cell viability was 107 ± 21.

`COc1cc(C=CC(=O)N2CCN(CC(=O)N3CCCC3)CC2)cc(OC)c1OC.O=C(O)C=CC(=O)O` [Cinepazide maleate] was tested. Which cell viability (HCI01) did it give?
The cell viability was 90.6 ± 5.7.

What about the cell viability (HCI03) of the same compound?
The cell viability was 130.

What about the cell viability (HCI09) of the same compound?
Its cell viability is 94.4 ± 8.9.

What about the cell viability (HCI11) of the same compound?
The cell viability was 94.4.

And the cell viability (HCI13)?
Its cell viability is 81.9 ± 12.

What about the cell viability (HCI16) of the same compound?
Its cell viability is 106.

And the cell viability (UCD52)?
The cell viability was 121 ± 8.9.

And the cell viability (WHIM2)?
Its cell viability is 111 ± 17.

What about the cell viability (WHIM30) of the same compound?
The cell viability was 102 ± 8.3.
